# According to PubChem BioAssay:
# Active and inactive are the calls of the source. Rule as the data show it: active = nuclear beta-catenin stimulation mostly above about 4.2% (no sharp cut-off); inactive = mostly below about 10%.
# Assay: Wnt pathway potentiators raising nuclear beta-catenin – imaging, WNT3A-conditioned medium, mouse C2C12, NPC library, primary screen (AID 1117326); also: reference of the scale not given here
# Conditions: at 10 µM, stronger effect = higher value
row,Structure (SMILES),nuclear beta-catenin stimulation
1,NC1[C@H]2CN(c3nc4c(cc3F)c(=O)c(C(=O)O)cn4-c3ccc(F)cc3F)C[C@@H]12 (stereo partly drawn),-0.6% (inactive)
2,CCn1c(=O)c2c(nc(C=Cc3ccc(OC)c(OC)c3)n2C)n(CC)c1=O,-0.2% (inactive)
3,COc1ccc(CCN(C)CCCC(C#N)(c2cc(OC)c(OC)c(OC)c2)C(C)C)cc1OC (stereo not drawn),1% (inactive)
4,N[C@@H](CC(=O)O)C(=O)O,0% (inactive)
5,C[C@]12CCC(=O)C=C1CC[C@@H]1[C@@H]2CC[C@@]2(C)[C@H]1CC[C@]2(O)C(=O)CO,0.3% (inactive)
6,O=c1[nH]c(=O)n([C@H]2C[C@H](O)[C@@H](CO)O2)cc1Br,0.6% (inactive)
7,CC1=C(CC(=O)O)c2cc(F)ccc2/C1=C\c1ccc(S(C)(=O)=O)cc1,0.1% (inactive)
8,CCN1CCc2nc(N)oc2CC1,-1.7% (inactive)
9,NC(CO)(CO)CO,1.8% (inactive)
10,NC(=O)c1cn(Cc2c(F)cccc2F)nn1,0.5% (inactive)
11,CSc1ccc(C(=O)c2[nH]c(=O)[nH]c2C)cc1,0.3% (inactive)
12,CC(=O)Oc1cc(C(F)(F)F)ccc1C(=O)O,-0.6% (inactive)
13,NC(N)=NCCC[C@H](N)C(=O)O,-0.2% (inactive)
14,COC(=O)C1=C(C#N)NC(C)=C(C(=O)OC(C)C)C1c1cccc([N+](=O)[O-])c1 (stereo not drawn),-1.3% (inactive)
15,CCCCCCCCCCCCCCCCO,-0.4% (inactive)
16,O=C1NC(=O)[C@@]2(CCOc3ccc(F)cc32)N1,-1.1% (inactive)
17,COc1cc(C)c(C=CC(C)=CC=CC(C)=CC(=O)O)c(C)c1C,1% (inactive)
18,C[N+](C)(C)CCOC(=O)CCC(=O)OCC[N+](C)(C)C,0.2% (inactive)
19,Cc1nc2c([nH]1)c(=O)n(C)c(=O)n2Cc1ccco1,-1.1% (inactive)
20,OCCN1CCN(CC/C=C2/c3ccccc3Sc3ccc(C(F)(F)F)cc32)CC1,-1.3% (inactive)

row,Structure (SMILES),nuclear beta-catenin stimulation
1,CC(C)(C)c1ccc(C(=O)CCCN2CCC(OC(c3ccccc3)c3ccccc3)CC2)cc1,0.6% (inactive)
2,Nc1cc(=O)[nH]c(N)n1,1.3% (inactive)
3,CC(=O)[C@@]1(O)CC[C@H]2[C@@H]3CCC4=CC(=O)CC[C@]4(C)[C@H]3CC[C@@]21C,1.2% (inactive)
4,COc1cc(C=O)ccc1O,1.6% (inactive)
5,COC(=O)C1=C(C)NC(C)=C(C(=O)OC(C)(C)CN(C)CCC(c2ccccc2)c2ccccc2)C1c1cccc([N+](=O)[O-])c1 (stereo not drawn),22.4% (inactive)
6,CCC(=O)c1ccc2c(c1)N(CCCN(C)C)c1ccccc1S2,0.3% (inactive)
7,COC(=O)C(c1ccccc1Cl)N1CCc2sccc2C1 (stereo not drawn),0.3% (inactive)
8,OCCN1CCN(CCCN2c3ccccc3C=Cc3ccccc32)CC1,-0.5% (inactive)
9,CCNC(=O)N1CCN(CCCC(c2ccc(F)cc2)c2ccc(F)cc2)CC1,0.3% (inactive)
10,C(=C\c1ccccc1)/CN1CCN(C(c2ccccc2)c2ccccc2)CC1,1.7% (inactive)
11,Nc1cccc2c1CN(C1CCC(=O)NC1=O)C2=O (stereo not drawn),2% (inactive)
12,COC(=O)[C@@H](N)Cc1ccc(O)c(O)c1,6.9% (inactive)
13,CCCCc1ncc(/C=C(\Cc2cccs2)C(=O)O)n1Cc1ccc(C(=O)O)cc1,0.4% (inactive)
14,O=C(O)CN(CCOCCOCCN(CC(=O)O)CC(=O)O)CC(=O)O,0% (inactive)
15,CCCCCCCCCCCCCCC[C@H](O)[C@@H](N)CO,43.1% (active)
16,O=C(O)CP(=O)(O)O,4.8% (inactive)
17,N[C@@H](COP(=O)(O)O)C(=O)O,0.6% (inactive)
18,O=S(=O)(O)Oc1ccc(C(c2ccc(OS(=O)(=O)O)cc2)c2ccccn2)cc1,-1.8% (inactive)
19,CCN(CC)CCCN(c1ccccc1)C1Cc2ccccc2C1,-1.7% (inactive)

# Same assay, conditions: stimulation, at 2 µM, stronger effect = higher value
row,Structure (SMILES),nuclear beta-catenin stimulation [%]
1,NC1[C@H]2CN(c3nc4c(cc3F)c(=O)c(C(=O)O)cn4-c3ccc(F)cc3F)C[C@@H]12 (stereo partly drawn),0.5
2,CCn1c(=O)c2c(nc(C=Cc3ccc(OC)c(OC)c3)n2C)n(CC)c1=O,-0.6
3,COc1ccc(CCN(C)CCCC(C#N)(c2cc(OC)c(OC)c(OC)c2)C(C)C)cc1OC (stereo not drawn),0.7
4,N[C@@H](CC(=O)O)C(=O)O,-0.6
5,C[C@]12CCC(=O)C=C1CC[C@@H]1[C@@H]2CC[C@@]2(C)[C@H]1CC[C@]2(O)C(=O)CO,-0.1
6,O=c1[nH]c(=O)n([C@H]2C[C@H](O)[C@@H](CO)O2)cc1Br,-1.1
7,CC1=C(CC(=O)O)c2cc(F)ccc2/C1=C\c1ccc(S(C)(=O)=O)cc1,-0.8
8,CCN1CCc2nc(N)oc2CC1,0.3
9,NC(CO)(CO)CO,3.7
10,NC(=O)c1cn(Cc2c(F)cccc2F)nn1,2.9
11,CSc1ccc(C(=O)c2[nH]c(=O)[nH]c2C)cc1,0.1
12,CC(=O)Oc1cc(C(F)(F)F)ccc1C(=O)O,-0.8
13,NC(N)=NCCC[C@H](N)C(=O)O,2.5
14,COC(=O)C1=C(C#N)NC(C)=C(C(=O)OC(C)C)C1c1cccc([N+](=O)[O-])c1 (stereo not drawn),2.3
15,CCCCCCCCCCCCCCCCO,0.7
16,O=C1NC(=O)[C@@]2(CCOc3ccc(F)cc32)N1,0.6
17,COc1cc(C)c(C=CC(C)=CC=CC(C)=CC(=O)O)c(C)c1C,1.9
18,C[N+](C)(C)CCOC(=O)CCC(=O)OCC[N+](C)(C)C,1.4
19,Cc1nc2c([nH]1)c(=O)n(C)c(=O)n2Cc1ccco1,-0.9
20,OCCN1CCN(CC/C=C2/c3ccccc3Sc3ccc(C(F)(F)F)cc32)CC1,14.5

row,Structure (SMILES),nuclear beta-catenin stimulation [%]
1,CC(C)(C)c1ccc(C(=O)CCCN2CCC(OC(c3ccccc3)c3ccccc3)CC2)cc1,11.9
2,Nc1cc(=O)[nH]c(N)n1,1.3
3,CC(=O)[C@@]1(O)CC[C@H]2[C@@H]3CCC4=CC(=O)CC[C@]4(C)[C@H]3CC[C@@]21C,2.3
4,COc1cc(C=O)ccc1O,0.8
5,COC(=O)C1=C(C)NC(C)=C(C(=O)OC(C)(C)CN(C)CCC(c2ccccc2)c2ccccc2)C1c1cccc([N+](=O)[O-])c1 (stereo not drawn),-0.9
6,CCC(=O)c1ccc2c(c1)N(CCCN(C)C)c1ccccc1S2,-0.2
7,COC(=O)C(c1ccccc1Cl)N1CCc2sccc2C1 (stereo not drawn),-0.7
8,OCCN1CCN(CCCN2c3ccccc3C=Cc3ccccc32)CC1,1.3
9,CCNC(=O)N1CCN(CCCC(c2ccc(F)cc2)c2ccc(F)cc2)CC1,-1.1
10,C(=C\c1ccccc1)/CN1CCN(C(c2ccccc2)c2ccccc2)CC1,0.3
11,Nc1cccc2c1CN(C1CCC(=O)NC1=O)C2=O (stereo not drawn),0.3
12,COC(=O)[C@@H](N)Cc1ccc(O)c(O)c1,0
13,CCCCc1ncc(/C=C(\Cc2cccs2)C(=O)O)n1Cc1ccc(C(=O)O)cc1,12.2
14,O=C(O)CN(CCOCCOCCN(CC(=O)O)CC(=O)O)CC(=O)O,0
15,CCCCCCCCCCCCCCC[C@H](O)[C@@H](N)CO,1.5
16,O=C(O)CP(=O)(O)O,3.8
17,N[C@@H](COP(=O)(O)O)C(=O)O,14.5
18,O=S(=O)(O)Oc1ccc(C(c2ccc(OS(=O)(=O)O)cc2)c2ccccn2)cc1,1.7
19,CCN(CC)CCCN(c1ccccc1)C1Cc2ccccc2C1,-1.3
